Experimental data as given in PubChem BioAssay AID811 (The Scripps Research Institute Molecular Screening Center, 2007).
The whole screen tested about 16,000 compounds, of which about 10 (0.06%) were called active. The list comes from a sample in which actives are over-represented; it also holds similar structures and randomly drawn compounds. Unmarked numbers belong to inactive results. Cut-off read from the data, not from the text of the source: active = inhibition above about 45%; inactive = the rest.

The compounds below were run against Toll-like receptor 4 (Homo sapiens) (UniProt O00206) (assay: blocks binding of human TLR4 to MyD88 (AID 811)). Conditions: Cell-based TLR4-MyD88 binding inhibition assay; at 10 µM; stronger effect = higher value.
Sequence of Toll-like receptor 4 (Homo sapiens) (O00206 whole entry, looked up): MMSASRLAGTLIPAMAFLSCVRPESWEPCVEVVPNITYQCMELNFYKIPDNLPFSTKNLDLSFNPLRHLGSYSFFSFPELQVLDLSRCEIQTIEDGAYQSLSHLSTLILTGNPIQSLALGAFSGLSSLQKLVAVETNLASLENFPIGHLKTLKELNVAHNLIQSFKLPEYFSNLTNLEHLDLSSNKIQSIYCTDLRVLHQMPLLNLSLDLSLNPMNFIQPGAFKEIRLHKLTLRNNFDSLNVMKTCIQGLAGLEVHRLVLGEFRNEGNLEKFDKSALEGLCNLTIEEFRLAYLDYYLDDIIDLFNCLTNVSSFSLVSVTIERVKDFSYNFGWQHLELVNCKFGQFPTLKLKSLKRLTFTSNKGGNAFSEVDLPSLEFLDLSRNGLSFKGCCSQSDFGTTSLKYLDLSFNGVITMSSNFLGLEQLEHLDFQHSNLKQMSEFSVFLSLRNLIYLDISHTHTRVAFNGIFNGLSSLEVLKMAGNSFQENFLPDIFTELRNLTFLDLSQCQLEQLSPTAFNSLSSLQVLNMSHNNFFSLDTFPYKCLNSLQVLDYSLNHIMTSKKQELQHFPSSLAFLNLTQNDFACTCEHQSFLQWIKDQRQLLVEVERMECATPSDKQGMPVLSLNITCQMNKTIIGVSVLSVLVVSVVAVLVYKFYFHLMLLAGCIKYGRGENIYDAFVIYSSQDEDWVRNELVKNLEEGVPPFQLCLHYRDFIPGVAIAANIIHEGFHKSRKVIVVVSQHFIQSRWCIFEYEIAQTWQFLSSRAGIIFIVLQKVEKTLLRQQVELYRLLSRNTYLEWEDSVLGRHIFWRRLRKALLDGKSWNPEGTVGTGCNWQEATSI
With `COc1ccccc1NC(=O)c1ccc(C#Cc2ccccc2)o1` the inhibition was -2.2%. Work on `N#Cc1c(-c2cccs2)oc(-n2cccc2)c1-c1cc(Br)cs1` yielded an inhibition of 6.38%. `N#CCSc1ccc2ccccc2c1` gave an inhibition of -1.93%. In the case of `Cc1ccc(C(=O)N2CCN(c3cccc4[nH]ccc34)CC2)cc1`, the inhibition is reported as -3.77%. `Oc1[nH]c2ccc(F)cc2c1N=NC(=S)NC1CC2C=CC1C2` (centres undefined) was tested, and the inhibition was -1.4%. For `Cc1c(N/N=C(\C#N)c2nc3ccccc3[nH]2)c(=O)n(-c2ccccc2)n1C`, the inhibition was 3.99%. For `Cc1cc2c(cn1)C(=O)c1ccccc1-2`, the inhibition was -3.73%. `N#Cc1c(N)nc2c3c1NC(O)(c1ccccc1)C(C#N)C3c1cc(Cl)ccc1O2` (centres undefined) gave an inhibition of -1.34%. Compound `Cc1cc(NCc2cccnc2)no1` has an inhibition of -4.99%. In the case of `Cc1ccccc1C(=O)NNC(=O)c1ccccc1C1=NCCCN1`, the inhibition is reported as 4.96%. `Cc1onc(-c2ccccc2)c1C(=O)Nc1ccc(/C(C#N)=C/c2ccccn2)cc1` showed an inhibition of -8.57%. With `COc1ccc(/C=N/Nc2nc(C)cc(=O)[nH]2)c(OC)c1` the inhibition was -3.66%. Compound `CCOC(=O)CNC(=O)c1ccc(-c2cccc([N+](=O)[O-])c2)o1` has an inhibition of 2.51%. For `Cc1cc(-c2noc(-c3cccs3)n2)no1`, the inhibition was -6.63%. With `O=S(=O)(c1ccc(Cl)c(Cl)c1)N1CCc2c([nH]c3ccccc23)C1C(F)(F)F` (centres undefined) the inhibition was 0.92%. With `O=C(O)c1nccnc1C(=O)NCCSCc1c(F)cccc1Cl` the inhibition was -7.53%. For `CCCCc1ccc(S(N)(=O)=O)cc1`, the inhibition was -0.44%. `COc1ccc(-c2csc(-c3cc(C)on3)n2)cc1` showed an inhibition of 7.05%. In the case of `O=c1[nH]c2ccccc2s1`, the inhibition is reported as 2.88%. Compound `O=C(O)c1ccccc1/C=N/Nc1cc(Cl)ccc1Cl` has an inhibition of -2.5%. For `FC(F)(F)c1ccc(-n2cn[nH]c2=S)cc1`, the inhibition was -1.09%. Work on `CC1(C)CC(=O)C=C(N2CCOCC2)C1` yielded an inhibition of -0.03%. `Cc1cccc(-c2noc(NC(=O)O/N=C/c3ccccc3)n2)c1` gave an inhibition of 5.92%. For `COC(=O)c1cnc(Oc2ccc(N)cc2)cc1C(F)(F)F`, the inhibition was -9.53%. `Cn1cc(C(=O)c2ccc(Cl)cc2)cc1/C=C(\C#N)S(=O)(=O)c1ccc(C(F)(F)F)cn1` was tested, and the inhibition was -4.67%. Work on `Oc1ccc(-n2cncn2)cc1` yielded an inhibition of -7.43%. Work on `N/C(=N\OC(=O)c1cccc(Cl)c1)c1ccc2nonc2c1` yielded an inhibition of 1.32%. In the case of `Cc1ccc(S(=O)(=O)NNC(=O)c2ccccc2N)cc1`, the inhibition is reported as -4.45%. Work on `CSc1ccc(C(F)(F)F)cc1C(=O)/C=C/N(C)C` yielded an inhibition of -5.34%. Compound `N#Cc1cccnc1NNC(=O)c1ccccc1C(=O)O` has an inhibition of 4.06%. In the case of `Cn1cccc1-c1n[nH]c(=S)n1-c1ccc(Cl)cc1Cl`, the inhibition is reported as 9.51%. `O=C(CSc1c(F)c(F)c(C(=O)O)c(F)c1F)Nc1cccc(C(F)(F)F)c1` gave an inhibition of 7.76%. With `Cc1c(C)c(C)c(CSC(=N)CC#N)c(C)c1C` the inhibition was 1.02%. Work on `O=C(Nn1cnnc1)c1cccs1` yielded an inhibition of 1.09%. `O=C(Nc1ccc(I)cc1Cl)C(=S)NCc1cccs1` gave an inhibition of 3.66%. In the case of `O=C(CCSc1nc2ccccc2o1)N1CCc2cc([N+](=O)[O-])ccc21`, the inhibition is reported as -4.41%. `Cc1nn(C)c(C)c1Sc1nccc(-c2cccnc2)n1` showed an inhibition of -8.01%. `N#CCc1ccc(OC(=O)c2cccnc2)cc1` was tested, and the inhibition was -3.47%. In the case of `O=C1C=C(SCC(=O)c2ccccc2)SC(c2ccc(Cl)cc2)C1` (centres undefined), the inhibition is reported as -2.02%. For `Cc1noc(C)c1S(=O)(=O)Nc1cc(C(F)(F)F)ccc1N1CCOCC1`, the inhibition was 3.25%. `C=CCn1c(SCC(=O)Nc2nnc(-c3cccs3)s2)nnc1-c1ccco1` showed an inhibition of -3.96%. Work on `O=c1cc(-c2ccccc2)sc2ccc(Cl)cc12` yielded an inhibition of 5.03%. Compound `c1ccc(-n2cccc2)c(N2CCCCC2)c1` has an inhibition of -11.1%. `FC(F)(F)c1cccc(NC(=S)NNc2nccc(C(F)(F)F)n2)c1` showed an inhibition of 14.4%. For `O=C(O)CC1(CC(=O)NCc2ccco2)CCCCC1`, the inhibition was -10.3%. For `O=C(Nc1ccccc1C(=O)NCc1c(F)cccc1Cl)c1ccccc1Cl`, the inhibition was 2.65%. With `N/N=c1/nc2sccn2c2ncccc12` the inhibition was -0.03%. `COc1ccc(OCCC(=O)NNC(=S)Nc2cc(Cl)ccc2Cl)cc1` gave an inhibition of -3.16%. For `Cc1ccc(N(C)NC(=O)Nc2ccc(Cl)cc2)nn1`, the inhibition was 12.1%. `N#CCCN(CCc1ccccn1)S(=O)(=O)c1ccc2c(c1)CCO2` showed an inhibition of 3.85%. For `CN(C)c1cccc2c1c(NC(=O)Nc1ccc(OCc3ccccc3)cc1)nn2C`, the inhibition was -5.12%. In the case of `O=S(=O)(Nc1ccc2[nH]ccc2c1)c1cccs1`, the inhibition is reported as 14.7%. `CC(=O)c1nnc2cc(C)nn2c1C` gave an inhibition of 3.88%. With `CC(C)[C@H]1COC(c2cccc(C3=N[C@@H](C(C)C)CO3)n2)=N1` the inhibition was 5.5%. `O/N=C/c1sccc1Oc1ccccc1` was tested, and the inhibition was 0.35%. `Cc1ccc2c(c1)C(=O)C(=O)S2` gave an inhibition of 6.48%. For `CCOc1cc(-c2cccs2)nc(N)n1`, the inhibition was 1.81%. With `O=C(NNC(=S)Nc1ccc(S(=O)(=O)N2CCCCC2)cc1)c1ccncc1` the inhibition was 7.23%. `Cc1ccccc1NC(=O)NCc1ccco1` was tested, and the inhibition was 0.5%. `CSc1nccc(-c2ccc(S(=O)(=O)n3nc(C)c(Br)c3C)s2)n1` was tested, and the inhibition was 2.65%. `N#Cc1c(C(F)(F)F)cc(-c2cccs2)nc1N1CCCCC1` was tested, and the inhibition was -4.83%. With `CSc1sc(C(N)=O)cc1C#N` the inhibition was -2.28%. `O=C(CCc1ccc(O)cc1)N/N=C/c1cc(Cl)cc(Cl)c1O` gave an inhibition of -1.07%. `O=C(Nc1ccccc1N1CCOCC1)C1CCN(c2nccc(C(F)(F)F)n2)CC1` gave an inhibition of 1.1%. `CCOC(=O)c1cc(CC)sc1NC(=O)c1cccc(C(F)(F)F)c1` was tested, and the inhibition was 1.92%. `NC(=O)c1ccccc1OCCOc1ccccc1C(N)=O` showed an inhibition of -25.3%. `CCN(CCN1C(=O)CCC1=O)c1cccc(NC(C)=O)c1` was tested, and the inhibition was -4.21%. With `CS/C(=N\S(=O)(=O)c1ccccc1)NNc1ccccc1` the inhibition was -1.96%. `CSc1sc(C(=O)Nc2cccc(C(F)(F)F)c2)cc1S(=O)(=O)C(C)C` showed an inhibition of 0%. For `Cc1ccc2oc(=O)n(CC/C(N)=N/OC(=O)c3ccc(C(F)(F)F)nc3C)c2c1`, the inhibition was 8.34%. For `c1csc(-c2ccc(-c3ccon3)s2)c1`, the inhibition was -1.22%. `O=C(NNc1ccccc1C(F)(F)F)NS(=O)(=O)c1ccc(Cl)cc1` gave an inhibition of 2.98%. `Cc1nc2sc(-c3ccccc3)cc2c(=O)o1` was tested, and the inhibition was 4.05%. For `O=S(=O)(CCSc1ccc(C(F)(F)F)cn1)CCSc1ccc(C(F)(F)F)cn1`, the inhibition was 2.94%. `O=C(O)CC(CC(=O)N1CCOCC1)c1ccccc1` (centres undefined) was tested, and the inhibition was -5.3%. `Cn1cc(C(=O)Nc2ccc(F)c(Cl)c2)c(N)n1` showed an inhibition of -11.3%. `C/C(=N\NC(N)=S)c1csc(-c2ccccc2)n1` showed an inhibition of -3.92%. With `O=c1oc2c3ccccc3c3oc(=O)sc3c2s1` the inhibition was 50.3% (active). `Cc1noc(C)c1S(=O)(=O)N1CCN(C2c3ccccc3-c3ccccc32)CC1` gave an inhibition of -0.47%. With `O=C(/C=C/c1cccc2ccccc12)N1CCCCC1` the inhibition was 2.1%. Compound `O=C1C2C3C=CC(O3)C2C(=O)N1OCc1ccc(OC(F)(F)F)cc1` (centres undefined) has an inhibition of 4.1%. `CC(C)CC(F)Cc1cnc(=O)[nH]c1` (centres undefined) showed an inhibition of -2.36%. In the case of `O=C(NNC(=S)Nc1ccccc1Cl)c1ccc(OC(F)(F)F)cc1`, the inhibition is reported as 6.01%. For `Cn1c(CN2C(=O)CSc3ccc(C(F)(F)F)cc32)nnc1SCC(=O)c1ccccc1`, the inhibition was -0.94%. Work on `CC(=O)OCc1ccc(COC(C)=O)c(OC(C)=O)c1OC(C)=O` yielded an inhibition of -11.5%. `CS(=O)(=O)c1ccc(C(=O)Nc2cccc(Cl)c2)cc1` gave an inhibition of -0.58%. For `COC(OC)c1ccnc(SCC(=O)Nc2ccc(C(C)C)cc2)n1`, the inhibition was -8.52%. For `N/C(=N\OC(=O)c1ccc([N+](=O)[O-])o1)c1ccc(OCc2ccc(Cl)cc2)c(Cl)c1`, the inhibition was -0.21%. Work on `O=C(OCc1ccco1)c1cnc(Nc2ccc(OC(F)(F)F)cc2)nc1C(F)(F)F` yielded an inhibition of 11.4%. For `CC(C)(C)C(=O)NNC(=O)c1ccc(Oc2ccc(C3SCCS3)cc2)o1`, the inhibition was -1.82%. For `Cc1ccc(CC(=O)c2cccnc2)cc1`, the inhibition was 3.89%. `CCCc1nc(N)ncc1C(=O)OCC` showed an inhibition of -3.52%. `CN(C)C(=O)Nc1ccc(C(C)(C)C)cc1` gave an inhibition of -8.78%. With `CCOC(=O)c1nnc2c(Br)c(C)nn2c1C` the inhibition was 0.26%. `CCOc1ccc(C(N)=O)c(SCC(=O)O)c1` showed an inhibition of -4.29%. `CCOC(=O)C1=C(C)NC(=O)NC1c1ccc(-c2cccc([N+](=O)[O-])c2)o1` (centres undefined) was tested, and the inhibition was -3.21%. `CC(C)(C)C(=O)OCC(N)=S` showed an inhibition of -7.02%. Compound `O=C(O)c1onc2ccccc12` has an inhibition of -3.17%. `Cc1nc(C(F)(F)F)ccc1C(=O)NC1CCCc2ccccc21` (centres undefined) was tested, and the inhibition was 0.52%.
